MazF activator: activators of E. coli MazEF toxin-antitoxin RNase, primary screen, biochemical, fluorescence, uHTS; Endoribonuclease toxin MazF (Escherichia coli (strain K12)), P0AE70; FAM/BHQ RNA-DNA oligo cleavage fluorescence, 5 h; activation, % at 20 µM; actives 0.32% (n = 350,000); in the data active means activation above about 50%
Target sequence (P0AE70 whole entry, looked up): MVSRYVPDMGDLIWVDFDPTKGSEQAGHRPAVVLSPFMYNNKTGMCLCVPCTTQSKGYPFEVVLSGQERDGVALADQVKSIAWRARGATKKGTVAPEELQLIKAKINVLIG
Anthrax LF inh2: Bacillus anthracis LF protease inhibitors, primary screen, biochemical, multiplex microsphere, MLPCN library | inhibition, % at 10 µM | multiplex microsphere protease cleavage assay | AID 588501, 2011 | actives 0.12% (n = 360,000) | Lethal factor (Bacillus anthracis), P15917; in the data active means inhibition above about 30%; inconclusive means no clear call, values can overlap the other calls
BoNT-F LC inh: BoNT/F light chain protease inhibitors, primary screen, biochemical, flow cytometry, MLPCN library; Multiplex microsphere protease cleavage assay; inhibition, % at 10 µM; actives 0.22% (n = 360,000); AID 588497, 2011; in the data active means inhibition above about 35%, passing the limit was not always enough; inconclusive means no clear call, values can overlap the other calls
Bead autofluor: compound fluorescence in toxin protease inhibitor counterscreen | fluorescence intensity (test concentration not listed) | compound autofluorescence counterscreen, microsphere flow cytometry; active compounds read high | AID 624483 | actives 3.1% (n = 360,000); in the data active means fluorescence intensity above about 16000; inconclusive means no clear call, values can overlap the other calls
BoNT A protease: BoNT/A light chain protease inhibitors, primary screen, biochemical, flow cytometry, MLPCN library | Botulinum neurotoxin type A light chain protease (Clostridium botulinum A str. ATCC 3502) | multiplex microsphere protease substrate cleavage | inhibition, % at 10 µM | actives 0.17% (n = 360,000) | AID 588499, 2011; in the data active means inhibition above about 30%; inconclusive means no clear call, values can overlap the other calls
Vc quorum ag: inducers of Vibrio cholerae quorum light production without autoinducers, primary screen, BH1578 luxS cqsA deficient, single point. AID 588436, 2011. actives 0.16% (n = 350,000). V. cholerae BH1578 lux reporter, luminescence, 6 h. activation, % at 18.7 µM; in the data active means activation mostly above about 9.7%, no sharp cut-off; inconclusive means no clear call, values can overlap the other calls; inactive means mostly below about 3.7%
BoNTA LC inh 1: BoNT/A light chain protease inhibitors, confirmation, biochemical, flow cytometry, cherry pick 1; shares compounds with BoNT-F LC inh; multiplex microsphere protease assay; inhibition, % at 10 µM; actives 3% (n = 720); AID 602139, 2011; in the data active means inhibition above about 32%
BoNTF LC inh 1: BoNT/F light chain protease inhibitors, confirmation, biochemical, flow cytometry, cherry pick 1; shares compounds with BoNT-F LC inh; multiplex microsphere protease cleavage assay; inhibition, % at 10 µM; 720 tested, under 10 active
LF protease CP1: Bacillus anthracis LF protease inhibitors, confirmation, biochemical, multiplex microsphere, cherry pick 1; shares compounds with BoNT-F LC inh; multiplex microsphere protease cleavage assay; AID 602142, 2011; 720 tested, under 10 active; inhibition, % at 10 µM
Of the large screens only hits and unclear results are named; the others gave an inactive call (follow-up assays come after a bar, where shown). Shown are actives, neighbours in structure and some others; about 3.9% of the full set was active somewhere. Unless noted, how the calls were made is not given here.

COc1ccc(-c2ccnc(SCC(=O)c3ccc(Cl)cc3)n2)cc1	Anthrax LF inh2 38, BoNT-F LC inh 70 | BoNTA LC inh 1 inactive | BoNTF LC inh 1 inactive | LF protease CP1 inactive
O=C(COC(=O)c1cnccn1)NCCc1ccccc1	Bead autofluor inconclusive (no result: Vc quorum ag)
COc1cccc(C(=Cc2ccc([N+](=O)[O-])cc2)C(=O)O)c1	none
COc1cc(OC)cc(-c2ncc3ccccn23)c1	none (no result: Vc quorum ag) | BoNTA LC inh 1 inactive | BoNTF LC inh 1 inactive | LF protease CP1 inactive
COC(CNC(=O)c1ccc2nc(-c3cccs3)c(-c3cccs3)nc2c1)OC	BoNT A protease 44.5 | BoNTA LC inh 1 inactive | BoNTF LC inh 1 inactive | LF protease CP1 inactive
CCCC(C(=O)NC(C)(C)CC)N(CC1CCCO1)C(=O)CNS(=O)(=O)c1ccc(F)cc1 (centres undefined)	Anthrax LF inh2 30 | BoNTA LC inh 1 inactive | BoNTF LC inh 1 inactive | LF protease CP1 inactive
O=C(Nc1nc2c(s1)CN(Cc1ccccc1)CC2)c1cccc(S(=O)(=O)N2CCc3ccccc32)c1	Anthrax LF inh2 30 | BoNTA LC inh 1 inactive | BoNTF LC inh 1 inactive | LF protease CP1 inactive
Cc1cc2ncn(/N=C/c3ccc4c(c3)OCO4)c2cc1C	none
CC(C)(C)C(=O)c1sc2nc(-c3cccs3)cc(C(F)(F)F)c2c1N	MazF activator active, Anthrax LF inh2 34, BoNT A protease 34 | BoNTA LC inh 1 inactive | BoNTF LC inh 1 inactive | LF protease CP1 inactive
Cc1ccc([C@H]2C[C@@H](n3cc(-c4ccc(F)cc4)nn3)[C@H](O)CN2C(=O)C2CCCCC2)cc1	none
Cc1c(C(=O)O)oc2c1C(O)CCC2 (centres undefined)	none
Cc1nc2cc(F)ccc2n1C1CCN(Cc2nnnn2CCc2ccccc2)CC1	BoNT-F LC inh 42 | BoNTA LC inh 1 inactive | BoNTF LC inh 1 inactive | LF protease CP1 inactive
O=C(CSc1nnnn1-c1cccc(O)c1)NC1CC1	none
OC[C@@H]1CC[C@@H](Cc2ccc(-c3ccccc3)cc2)O1	none
COC(=O)CSc1cc(C(F)(F)F)nc(-c2ccccn2)n1	none
CSc1ccc(C(=O)C2CCCN(CCCn3cccn3)C2)cc1 (centres undefined)	BoNT-F LC inh 37 | BoNTA LC inh 1 inactive | BoNTF LC inh 1 inactive | LF protease CP1 inactive
COc1cccc(-c2ncc3ccccn23)c1	none | BoNTA LC inh 1 inactive | BoNTF LC inh 1 inactive | LF protease CP1 inactive
O=C(Cc1ccccc1)c1ccc(Cl)cc1	Anthrax LF inh2 30.2, BoNT-F LC inh inconclusive, BoNT A protease inconclusive | BoNTA LC inh 1 inactive | BoNTF LC inh 1 inactive | LF protease CP1 inactive
Cc1ccc(C(=O)C(C)Sc2nnc(N)s2)cc1 (centres undefined)	none
CN1CCN(CC(=O)Nc2nnc(-c3cccs3)s2)CC1	BoNT-F LC inh 36 | BoNTA LC inh 1 inactive | BoNTF LC inh 1 inactive | LF protease CP1 inactive
COc1ccc(S(=O)(=O)Nc2ccc(N(C)C(C)=O)cc2)cc1	none (no result: Anthrax LF inh2, BoNT-F LC inh, Bead autofluor, BoNT A protease)
Cc1ccc(NC(=O)NC(=O)N(C(C)C)S(=O)(=O)c2ccc(C)cc2)cc1	none
O=C(NCc1ccc(Cl)c(Cl)c1)c1cc(C2CCCCN2C(=O)OCCF)on1 (centres undefined)	none (no result: MazF activator)
CCN(CC)C(=O)c1sc2nc(-c3cccs3)cc(-c3ccc(Cl)cc3)c2c1N	Anthrax LF inh2 39, BoNT A protease 53 | BoNTA LC inh 1 inactive | BoNTF LC inh 1 inactive | LF protease CP1 inactive
CC1CCCC(N2CCN(C(=O)c3ccccc3F)CC2)C1 (centres undefined)	Anthrax LF inh2 37.8, BoNT-F LC inh inconclusive | BoNTA LC inh 1 inactive | BoNTF LC inh 1 inactive | LF protease CP1 inactive
CCCCCOc1ccc(C(=O)NC(C(=O)O)C(C)C)cc1 (centres undefined)	BoNT-F LC inh 38.8, BoNT A protease inconclusive | BoNTA LC inh 1 inactive | BoNTF LC inh 1 inactive | LF protease CP1 inactive

Screening results deposited in PubChem BioAssay by several laboratories.
